Shown are actives, neighbours in structure and some others; about 8% of the full set was active somewhere.
HCV inhibitor: blocks hepatitis C virus. Potency, µM (top dose mostly 41.8 µM), inactives show at the highest dose activity change, negative = inhibition, hits mostly inhibitors. Huh7.5.1 HCVcc-Cre infection, luciferase reporter, 44 h. AID 651820. actives 3.4% (n = 340,000); active = well fitted inhibition curve with a large enough effect; inconclusive = small, poorly fitted or top-dose-only effect, or another doubt; inactive = no such curve, though single readings can be large or run the other way; also: potency is read from the fitted curve at half-maximal effect; % is scaled to controls: 0 for no effect and ±100 for the full control effect
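Cells (1,000/well) were plated 4 h before compound, then infected with HCVcc-Cre virus (~0.5 moi). After 44 h further culture, infection was read as luciferase luminescence following a 15 min substrate incubation at room temperature.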
Marburg entry inh: Marburg virus entry inhibition | Potency, µM (top dose mostly 37.8 µM), for the others: top-dose activity change, negative = inhibition, actives largely listed as inhibitors | actives 1.8% (n = 300,000) | Marburg virus pseudotyped entry inhibition, cell reporter; calls by dose curve; tested in HEK293 cells; also: potency is read from the fitted curve at half-maximal effect; % is scaled to controls: 0 for no effect and ±100 for the full control effect
HCMV inh: human cytomegalovirus inhibition; HFF cells, HCMV-luciferase reporter, 72 h; stronger effect = lower value; activity change, negative = inhibition, % at 57.5 µM; actives 4.5% (n = 410,000); AID 1259415; in the data active = activity change below about -60%; inconclusive = no clear call, values can overlap the other calls; inactive = above about -39%; also: % is scaled to controls: 0 for no effect and ±100 for the full control effect
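Human foreskin fibroblasts infected with luciferase-reporter HCMV at MOI 1 PFU/cell, compounds at two doses. Luciferase measured 72 h post infection; normalized to buffer-only basal and Salinomycin (10uM) controls.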
SARS PLpro yeast: inhibitors of SARS-CoV papain-like protease in yeast; S. cerevisiae expressing SARS-CoV PLpro, growth rescue; Potency, µM (highest dose often 32.9 µM), without a hit: at the top dose activity, positive = growth rescue, usual class: activators; AID 485353; actives 0.19% (n = 330,000); calls by dose curve; also: potency is read from the fitted curve at half-maximal effect; 0% is about no effect; nearly all actives have a fitted effect of over 55% in size
Lassa entry inh: blocks Lassa virus binding to or entry into cells; Lassa virus pseudotype entry inhibition, cell reporter; Potency, µM (series often up to 37.9 µM), inactives show at the highest dose activity change, negative = inhibition, hits mostly inhibitors; actives 1.2% (n = 300,000); calls by dose curve; tested in HEK293 cells; also: potency is read from the fitted curve at half-maximal effect; % is scaled to controls: 0 for no effect and ±100 for the full control effect; nearly all actives have a fitted effect of over 50% in size
FMDV antiviral: antivirals against foot and mouth disease virus | FMDV antiviral cell-based qHTS | Potency, µM (top dose mostly 57.9 µM), for the others: top-dose activity change, negative = inhibition, most hits filed as inhibitors | actives 1.2% (n = 410,000) | AID 1159524; calls by dose curve; tested in HEK293T cells; also: read-out not given here; potency is read from the fitted curve at half-maximal effect; % is scaled to controls: 0 for no effect and ±100 for the full control effect; nearly all actives have a fitted effect of over 45% in size
Numbers without * were called inactive; u = inconclusive; x = not tested or not shown; + = active, no number; ! = a repeat was not active; [ ] = remark or other dose.

SMILES | HCV inhibitor | Marburg entry inh | HCMV inh | SARS PLpro yeast | Lassa entry inh | FMDV antiviral
CCN1C(=O)/C(=C2/C=Cc3ccccc3N2C)OC1=S | 9% | u | 74 | -12% | -12% | 28%
COc1ccc(-n2c(/C=C/c3ccc4c(c3)OCO4)nc3ccccc3c2=O)cc1 | u | u | -84* | -1% | -17% | u
Nc1c(Br)cc2c3c(cccc13)-c1ccccc1-2 | 2.8µM* | -13% | -33 | x | 25% | 18%
Cc1ccc(N2C(=O)/C(=C/N3CCN(C(=O)c4ccco4)CC3)C(=O)NC2=S)cc1C | -4% | 3% | -101* | 0% | 6% | 0%
CCN(CC)CCCn1c(C)cc2c(c1=O)C(c1cccc(Cl)c1)C(C#N)=C(N)O2 (centres undefined) | -6% | 11µM* | 18 | 1% | u | 2%
CN(CCOc1ccc(Cl)cc1)c1ccc(S(=O)(=O)N2CCCCC2)cn1 | 14µM* | u | -11 | -2% | u | -24%
COc1cc(/C=C2\SC(=O)N(Cc3ccc(F)cc3)C2=O)cc([N+](=O)[O-])c1O | -6% | u | -76* | -1% | u | -10%
COC(=O)CSC1=C(C#N)C(=O)NC(c2ccccc2)S1 (centres undefined) | 13% | 19% | -16 | 5% | -19% | 7.9µM*
CCOc1ccc(C(=O)/C=C/c2cn(CC(O)CN3CCc4ccccc43)c3ccccc23)cc1 (centres undefined) | x | u | -23 | x | u | -14%
CN(c1ccccc1)S(=O)(=O)c1ccc(NC(=O)c2nc(S(C)(=O)=O)ncc2Cl)cc1 | 10µM* | u | -111* | x | u | 11µM*
CC(C)CC(=O)n1nc(-c2ccco2)nc1NCc1ccc(Cl)cc1 | x | -1%[46.1 µM] | 24 | x | -5%[46.1 µM] | 28%
CCCc1nc(NCc2ccncc2)c2nnn(Cc3ccccc3F)c2n1 | u | -19% | -24 | 14% | u | u
CCN(CC)CCCn1c2c(c(SCC(=O)Nc3cc(C)cc(C)c3)nc1=O)CCC2 | x | x | 1 | x | x | -12%
CCN1CCCC1CNC(=O)c1cnn(-c2nccc(-c3cccs3)n2)c1C1CC1 (centres undefined) | x | x | x | x | x | -9%
Nc1c(C(=O)Nc2cccc(C(=O)O)c2)sc2nc3c(cc12)CCCC3 | 4% | u | 95 | 1% | 3.2µM* | 6.3µM*
CC(C)[C@H](NC(=O)[C@H]1N2C(=O)c3ccccc3C2SC1(C)C)C(=O)NCc1ccco1 (some centres undefined) | 2% | x | + | 9% | x | 3%
Cc1ccc(Cl)cc1N1CCN(S(=O)(=O)c2ccc3[nH]c4c(c3c2)CCCCC4)CC1 | x | x | 1 | x | -1%[46.1 µM] | -22%
CN(C(=O)C(=O)Nc1ccc2nc3n(c(=O)c2c1)CCCCC3)c1cccc(C(F)(F)F)c1 | x | 2%[46.1 µM] | -1 | x | 8%[46.1 µM] | 0%
O=C(O)c1cccc(NC(=S)NC(=O)c2ccc3ccccc3c2)c1 | 14% | u | 39 | 2% | 0.79µM* | 14µM*
COC1(C#C[C@@H]2C=C[C@H](OC(C)=O)[C@@H](COC(C)=O)O2)CCCCC1 | x | -18%[14.2 µM] | x | x | u | x
COc1ccccc1CCC(=O)OCC(=O)c1c(N)n(CC(C)C)c(=O)n(C)c1=O | -14% | -10% | -3 | -5% | -27% | u
N[C@H](Cc1ccc(O)c(O)c1)C(=O)O | x | 16µM* | x | x | x | x
O=S(=O)(c1ccc(SCCOc2ccccc2)nc1)N1CCCC1 | u | x | -9 | 0% | x | -24%
O=C(COC(=O)COc1ccccc1)NCc1ccc2c(c1)OCO2 | -3% | 13% | 4 | -2% | -15% | -25%
CCN(CC)c1ncnc2c1ncn2[C@H]1CN(Cc2ccccc2)C[C@@H](CO)O1 | x | x | 19 | x | x | 1%
SMILES | HCV inhibitor | Marburg entry inh | HCMV inh | SARS PLpro yeast | Lassa entry inh | FMDV antiviral
CCc1cc(C(=O)N2CCc3c([nH]c4ccccc34)C2c2ccc(OC)cc2F)no1 (centres undefined) | u | 0.89µM* | -64* | 1% | u | 14%
Cc1cc(C(F)F)n2nc(C(=O)Nc3ccc(C(C)C)cc3)nc2n1 | x | u | -1 | x | -10%[46.1 µM] | 22%
C#CCOCCOCCOCCNc1nc(N2CCN(C(=O)CCCCCCCCCCNC(=O)Cn3cc(CCCCCN)nn3)CC2)nc(N2CCN(C(=O)CCCCCCCCCCNC(=O)Cn3cc(C[C@@H](C)O)nn3)CC2)n1 | u | x | x | -2% | x | -5%
Nc1c(C(=O)Nc2ccccc2)c2nc3ccccc3nc2n1CCCN1CCOCC1 | 22µM* | u | 109 | 2% | -10% | u
Cc1cc(C(=O)Nc2ccccc2-c2nc(CNC(=O)c3cscn3)c(C)o2)c(C)o1 | x | x | x | x | x | 32%
N[C@@H](Cc1cc(O)c(O)cc1O)C(=O)O | x | 4µM* | x | x | x | x
OCCN(CCO)c1ccc(C(c2ccccc2Cl)c2ccc(N(CCO)CCO)cc2Cl)c(Cl)c1 | u | -27% | x | 16% | 11µM* | 40µM*
O=C(CCl)Nc1cccc(S(=O)(=O)NC2=NCCC2)c1 | 13µM* | x | -100* | 0% | x | -25%
COc1ccc(/C=C2/CCc3ccccc3C2=O)cc1OC | u | -22% | u | -38% | u | -1%
COc1ccc(CCN2C(=O)c3[nH]nc(-c4ccccc4O)c3C2c2ccc(O)c(OC)c2)cc1 (centres undefined) | x | -29%[46.1 µM] | -12 | x | u | -12%
O=C(c1ccc(N2CCC(NCCCn3ncc4ccccc43)CC2)cc1)N1CCc2ccccc2C1 | x | x | x | x | x | 0%
Cc1ccc(CN2CCCn3nc(C(=O)NCCC(C)C)cc3C2=O)cc1 | x | x | 19 | x | -6%[46.1 µM] | 10%
C[C@H](NC(=O)[C@H]1N2C(=O)c3ccccc3C2SC1(C)C)C(=O)N1CCC[C@H]1CO (some centres undefined) | 10% | x | -13 | 0% | x | -12%
C=C1CCC(O)C2(C)CCC3C(C)C(=O)OC3C12O (centres undefined) | 5% | 4%[46.1 µM] | u | 0% | -8%[46.1 µM] | -9%
COc1ccc(-c2cc(C(=O)NCCc3ccccc3)c3c(-c4ccc(Cl)cc4)[nH]nc3n2)cc1 | x | x | -98* | x | -13%[46.1 µM] | -13%
COc1cccc(-n2c(/C=C/c3ccc(O)c(O)c3)nc3ccccc3c2=O)c1 | -19% | u | 16 | 0% | u | -19%
CCOc1ccc(C2c3[nH]c4ccccc4c3CCN2C(=O)CCc2ccccc2)cc1 (centres undefined) | x | x | -84* | x | u | 2%
O=C1Cc2c([nH]c3ccc([N+](=O)[O-])cc23)-c2ccccc2N1 | u | -15% | -98* | x | -7%[46.1 µM] | 50%
COc1ccc(CC(=O)Nc2nc(-c3ccccc3)c(C(C)=O)s2)cc1OC | 13µM* | 11µM* | u | -3% | u | 14%
NCCc1nnc(SCc2c(Cl)cccc2Cl)o1 | 7% | x | -25 | 0% | x | -17%
COc1ccc(Nc2c3c(nc4ccccc24)CCC3)c(OC)c1 | u | u | u | -2% | u | -23%
